Hits are enriched below; roughly 2% of the tested compounds scored in any of these assays.
aSyn rescue = rescues yeast growth from alpha-synuclein toxicity | Yeast expressing alpha-synuclein, growth rescue, BacTiter-Glo, 24 h | Potency, µM (highest dose often 46.1 µM), actives largely listed as activators | actives 0.14% (n = 370,000) | AID 652106; also: nearly all actives have a fitted effect of over 65% in size
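Screening used galactose-induced yeast with toxic alpha-synuclein levels, exposed to compound for 24 hr at 30 deg C. Cell growth, read with BacTiter-Glo luminescence, gave the measured signal.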
mIDH1 inhibitor = blocks human mutant IDH1 R132H enzyme; IDH1-R132H enzyme, NADPH consumption, diaphorase/resazurin fluorescence; Potency, µM (titrated, usually from 76.6 µM), usual class: inhibitors; actives 0.093% (n = 390,000); AID 602179; also: nearly all actives have a fitted effect of over 65% in size
Target sequence (O75874 whole entry R132H, stated change not applied): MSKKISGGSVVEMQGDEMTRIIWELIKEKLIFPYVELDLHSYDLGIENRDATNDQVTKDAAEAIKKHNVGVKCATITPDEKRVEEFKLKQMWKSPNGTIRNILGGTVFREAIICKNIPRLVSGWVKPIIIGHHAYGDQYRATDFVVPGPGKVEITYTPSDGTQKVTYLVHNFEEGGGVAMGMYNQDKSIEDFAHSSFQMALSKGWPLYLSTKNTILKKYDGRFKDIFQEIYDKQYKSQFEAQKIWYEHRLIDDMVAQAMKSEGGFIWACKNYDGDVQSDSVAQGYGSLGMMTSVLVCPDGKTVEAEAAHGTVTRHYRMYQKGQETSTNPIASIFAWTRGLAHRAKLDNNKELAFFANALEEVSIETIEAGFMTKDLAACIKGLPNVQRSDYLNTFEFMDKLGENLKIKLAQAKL
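IDH1-R132H (0.5 ug/mL dispensed) in pH 7.5 Tris buffer was preincubated 30 min with compound, then given a substrate mix of 0.016 mM NADPH and 2 mM alpha-KG for 80 min at room temperature; remaining NADPH was read by diaphorase/resazurin fluorescence.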
TDP43 rescue = rescues yeast growth from TDP-43 toxicity. TDP-43 expressing yeast growth rescue, BacTiter-Glo, 24 h. actives 1.8% (n = 410,000). Potency, µM (top dose mostly 46.1 µM), most hits filed as activators; also: nearly all actives have a fitted effect of over 50% in size
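In this qHTS, compounds that restore growth of yeast expressing TDP-43 appear as activators. Cells (OD600=0.02, galactose medium, raffinose-pregrown) are incubated with compound 24 hr at 30 deg C and growth is quantified by BacTiter-Glo.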
LDHA block = inhibitors of human lactate dehydrogenase A | P00338 | purified LDHA, NADH/diaphorase-resazurin fluorescence; hits give low values | activity change, % (values are at about 110 or 230 µM) | actives 0.15% (n = 480,000); in the data active = activity change below about -30%; inconclusive = mostly about -25% to -30%
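Enzyme activity of human lactate dehydrogenase 5 (2 nM; 0.06 mM NADH, 0.2 mM pyruvate, 5 min, RT) is measured via a resazurin/diaphorase fluorescence readout of residual NADH.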
FUS suppressor = suppressors of FUS proteinopathy in yeast; S. cerevisiae FUS-expressing, growth rescue, OD600, 24 h; Potency, µM (top dose mostly 76.6 µM), hits mostly activators; actives 0.24% (n = 390,000); AID 1347120; also: nearly all actives have a fitted effect of over 55% in size
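S. cerevisiae expressing FUS from galactose induction served as the toxicity model. Growth after 24hr at 30C, read as absorbance at 600 nm, indicates suppression of toxicity; compounds dosed at several concentrations.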
Abeta yeast res = restores growth of yeast expressing A-beta42 peptide. Potency, µM (titrated, usually from 46.1 µM), actives largely listed as activators. yeast expressing A-beta42, growth rescue, OD600, 48 h; response scale: 0% DMSO, 100% iron-clioquinol control. actives 0.063% (n = 410,000); also: nearly all actives have a fitted effect of over 55% in size
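Growth rescue measured by 600 nm absorbance after 48 h yeast culture at 30 C with compound. Values normalized between DMSO and an equimolar ferric chloride plus clioquinol control.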
Numbers stand for hits; n = inactive; u = inconclusive; x = no result given; [ ] = another dose, or the depositor's remark. Unless noted, calls follow the shape of the dose curve; as a rule, active = well fitted curve in the direction sought with a large enough effect; inconclusive = small, poorly fitted or top-dose-only effect, or another doubt; inactive = no such curve, though single readings can be large; an effect the other way counts as inactive or inconclusive.

SMILES	aSyn rescue	mIDH1 inhibitor	TDP43 rescue	LDHA block	FUS suppressor	Abeta yeast res
CN(C)C(=O)c1ccc(NCC(=O)N2N=C(c3cc4ccccc4o3)CC2c2ccco2)cc1 (configuration not stated)	x	x	x	n	x	x
Cc1cc(C(=O)NCc2ccc3c(c2)OCO3)ccc1[N+](=O)[O-]	n	n	17.8µM	n	n	u
Cc1cccc(NC(=S)NNC(=O)c2ccco2)c1	n	n	n	n	n	n
COc1ccc2c(c1OC)C(=O)N1N=C(c3ccc(Cl)cc3)CC21 (configuration not stated)	n	n	35µM	n	n	n
Clc1ccc(CSc2nnc(CNc3cccc(Cl)c3)o2)cc1	8.9µM	n	n	n	n	n
COC(=O)C1=C(C(=O)OC)C(c2cc(Cl)ccc2O)c2sc(=O)[nH]c2S1 (configuration not stated)	14µM	n	n	n	n	n
COc1cccc(C2=CC(c3ccccc3F)n3ncc(C(=O)Nc4ccc(F)cc4)c3N2)c1 (configuration not stated)	x	n	22.4µM	n	n	n
Cc1cccc(/C=C/c2onc(C)c2[N+](=O)[O-])n1	u	n	13µM	n	n	n
O=C(O)c1cc2cc(Oc3ccccc3)ccc2[nH]1	n	n	18µM	n	n	n
CC(C)(C)c1ccc(C(=O)NCCNC(=O)c2nc3ccccc3c(=O)[nH]2)cc1	x	x	x	n	x	x
CCOc1ccc(NS(=O)(=O)c2ccc(NS(=O)(=O)c3ccc(SC)cc3)cc2)cc1	n	u	n	n	28µM	n
CCOC(=O)c1ccc(NC2c3ccccc3C(=O)N2c2ccc(C)cn2)cc1 (configuration not stated)	3.98µM	n	n	n	n	n
CCOc1ccc(C(=O)N2CCC(c3noc(-c4ccc(S(=O)(=O)N5CCCC5)cc4)n3)CC2)cc1	x	n	n	n	16µM	n
COc1ccccc1NC(=O)/C(C#N)=C/c1coc2ccc(C)cc2c1=O	x	x	x	n	x	x
COc1ccc(NC(=O)/C(Cl)=C(/Cl)S(=O)Cc2ccc(Cl)cc2)cn1 (configuration not stated)	n	n	u	n	n	n
CCNC(=S)N=Nc1c(O)[nH]c2ccc([N+](=O)[O-])cc12	n	n	n	n	n	n
CCOc1ccc(-c2nc(N)ncc2-c2ccc(Cl)cc2)c(O)c1	n	n	22µM	n	n	n
S=C(NCc1ccc(Cl)cc1)Nc1ccc(Cl)c(Cl)c1	x	x	x	n	x	x
COc1cccc(C2CC(c3cccc(Br)c3)n3ncnc3N2)c1 (configuration not stated)	n	n	20µM	n	n	n
Cc1cccc2sc(N(Cc3cccnc3)C(=O)COc3ccccc3)nc12	x	n	11.2µM	n	n	n
COc1ccc(/C=C/C(=O)Nc2cc(C(F)(F)F)ccc2Cl)cc1OC	n	n	u	n	x	n
c1csc(-c2nc3c4ccccc4c4ccccc4c3[nH]2)c1	n	n	20µM	n	n	n
OC(c1ccc(F)c(F)c1)c1nc(-c2cnc3ccccc3c2)cs1 (configuration not stated)	n	x	22.4µM	n	n	n
Fc1ccc(NCc2nnc(SCc3ccccc3)o2)cc1	n	n	u	n	n	n
CN(C)C(=O)/C=C/c1ccc(-c2ccccc2F)o1	x	x	x	n	x	x
SMILES	aSyn rescue	mIDH1 inhibitor	TDP43 rescue	LDHA block	FUS suppressor	Abeta yeast res
Cc1ccc(C(=O)Nc2nnc(-c3ccncc3)o2)cc1	n	n	n	n	n	n
O=C(CCl)Nc1cccc(-c2cnc3ccccc3n2)c1	n	n	13µM	n	n	n
O=C(c1ccc([N+](=O)[O-])cc1)N1CCN=C1SCc1ccccc1	n	n	n	n	n	n
CCOc1ccc(-c2nc3cc(NC(=O)c4cccc(C)c4)ccc3o2)cc1	x	x	x	n	x	x
Cc1cccc(COCC(Cc2ccccc2)N2CCN(C(=O)c3cccc(Cl)c3)CCC2=O)c1 (configuration not stated)	u	n	n	n	u	n
Clc1ccccc1-c1nn2c(-c3ccc4ccccc4n3)nnc2s1	x	x	x	n	x	x
N#Cc1cc2ccccc2nc1N1CCCCC1	x	x	x	n	x	x
Cc1cc(C)c(NS(=O)(=O)c2ccc(-c3cnc(C4CC4)o3)cc2)c(C)c1	x	n	u	n	n	13µM
Cn1nccc1-c1ccc(C(=O)NCc2ccc(Cl)cc2)c2occc12	n	x	22.4µM	n	u	n
CC(C)(C)c1ccc(C(=O)Nc2cccnc2)cc1	n	n	14µM	n	n	n
COc1ccc(/C=C/C(=O)c2ccc[nH]2)c(OC)c1OC	n	n	14.1µM	n	n	n
S=C(NCc1cccs1)Nc1ccc(Br)cc1Cl	n	n	35.5µM	n	n	u
COc1ccc(Br)cc1/C=C/C(=O)Nc1ccc(C)cc1	n	n	16µM	n	n	n
CCc1ccccc1NC(=O)Cn1cnc2c(cnn2-c2cc(Cl)ccc2C)c1=O	x	x	x	n	x	x
Cc1ccccc1N(C)S(=O)(=O)c1nnc(NC(=O)C(C)C)s1	x	n	n	n	n	n
O=C(CSCc1ccc(F)cc1)N1CCN(c2ccc(F)cc2)CC1	n	n	n	n	n	n
Cc1snc(SCC(=O)c2ccc(F)cc2)c1C#N	n	n	u	n	n	n
Oc1ccc(N2Cc3ccccc3C2)cc1	n	n	n	n	n	n
CC(C)(C)c1ccc(/C=N/Nc2ccc(C(=O)O)cc2)cc1	n	n	16µM	n	n	n
COc1ccc(C(=O)N(c2ccc(OC)cc2)S(=O)(=O)c2cccs2)cc1	n	n	n	n	n	n
N#C/C(=C/c1cccc2c1OCCCO2)c1nc2ccccc2[nH]1	x	x	x	n	x	x
Cc1c2c(=O)n(-c3ccc(Cl)cc3)[nH]c2cc(=O)n1Cc1ccc(Cl)cc1	x	x	x	n	x	x
S=C(c1cccs1)N1CCN(c2ccccc2)CC1	n	n	18µM	n	x	n
Cc1ccc(-n2ncc3c(NC4CCCCC4)ncnc32)c(C)c1	x	x	x	n	x	x
Oc1ccc(-c2nc(-c3cc(F)ccc3F)cs2)cc1	x	x	x	n	x	x
CCCCNC(=O)C12CC3CC(C1)CC(c1ccccc1)(C3)C2	x	x	x	n	x	x
CCOC(=O)C1CCN(C(=O)CCc2c(C)nc3cc(-c4ccccc4)nn3c2C)CC1	n	n	17.8µM	n	n	n
O=C(Nc1cc(C(F)(F)F)ccc1-n1cncn1)c1ccc(-c2ccccc2)cc1	n	n	14µM	n	n	n
CN1C(=O)C2(Nc3ccccc3-c3nc4ccccc4n32)c2ccccc21 (configuration not stated)	n	n	n	n	50.1µM	n

Assay outcomes as filed in PubChem.
